Screening results: PubChem, several laboratories
Yp Topo-I inh: inhibitors of Yersinia pestis topoisomerase I; Y. pestis Topo-I cleavage product accumulation, plate reader; activity, % at 10 µM; 360,000 compounds, 0.064% hits; AID 504884; in the data active = activity above about 50%, passing the limit was not always enough
PrPC surface inh: cell surface PrPC inhibition, primary TR-FRET screen; TR-FRET read-out; 370,000 compounds, 0.43% hits; AID 720596; inhibition, % at 13.8 µM; in the data active = inhibition above about 24%
GDH-TPI counter: GDH-TPI coupled enzyme inhibition counter-screen. inhibition, % at 4.8 µM. GDH-TPI coupled enzyme counterscreen, NADH absorbance. 360,000 compounds, 1.2% hits; in the data active = inhibition above about 30%
FBA Mtb inh: inhibitors of M. tuberculosis fructose-bisphosphate aldolase; P9WQA3; purified M. tuberculosis FBA, fluorescence read-out; inhibition, % at 1 µM; AID 588726; 360,000 compounds, 2.3% hits; in the data active = inhibition above about 27%
Target sequence (P9WQA3 whole entry, looked up): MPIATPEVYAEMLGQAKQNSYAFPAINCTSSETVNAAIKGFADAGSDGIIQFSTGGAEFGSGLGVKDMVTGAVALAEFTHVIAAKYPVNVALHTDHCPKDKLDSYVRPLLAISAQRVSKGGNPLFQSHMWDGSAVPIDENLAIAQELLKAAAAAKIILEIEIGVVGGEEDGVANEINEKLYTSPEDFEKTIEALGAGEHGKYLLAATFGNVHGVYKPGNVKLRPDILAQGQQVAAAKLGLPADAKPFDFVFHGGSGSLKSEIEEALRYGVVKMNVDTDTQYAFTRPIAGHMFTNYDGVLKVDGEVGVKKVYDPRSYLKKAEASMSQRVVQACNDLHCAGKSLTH
TcdB GH inh: blocks C. difficile toxin B glycohydrolase activity; inhibition, % at 9.99 µM; TcdB glycohydrolase enzymatic assay, plate reader; 350,000 compounds, 0.24% hits; in the data active = inhibition above about 10%
Numbers stand for hits; 0 = inactive; - = no result given; + = active, no number. Hits are enriched below; roughly 3.2% of the tested compounds scored in any of these assays.

SMILES	Yp Topo-I inh	PrPC surface inh	GDH-TPI counter	FBA Mtb inh	TcdB GH inh
Cc1nc2c(=O)n(C)c(=O)[nH]c2n1Cc1ccccc1	0	0	0	0	-
COc1ccc(C2C3=C(CCCC3=O)N(CC(=O)O)C3=C2C(=O)CCC3)cc1Cl	0	0	0	178.1	0
CC(=O)C1=C(O)C(=CC=Cc2ccccc2)OC1=O	0	0	31	0	0
CN(C)c1ccc(/C=N/NC(=O)C(=O)/C=C2\NC3(CCCC3)Cc3ccccc32)cc1	0	0	31	0	-
CCC1(OC(=O)CN)C(=O)OCc2c1cc1n(c2=O)Cc2cc3ccccc3nc2-1 (stereo unspecified)	0	-	0	+	0
COc1ccc(-c2cc(C(F)F)n3ncc(C(=O)N4CCN(C(=O)c5ccco5)CC4)c3n2)cc1	0	0	0	0	0
COc1cc(/C=N/Nc2nncn2N)ccc1OCc1c(C)no[n+]1[O-]	0	0	0	0	0
CCN(CC)CCN(C(=O)c1cc2c(ccc3ccccc32)oc1=O)c1nc2cc3c(cc2s1)OCCO3	0	0	0	+	0
NC1=NN=C(N2N=C(c3ccccc3)CC2(O)C(F)(F)F)n2ncnc2C1 (stereo unspecified)	0	0	0	0	0
O=C(Nc1ccc2c(c1)[C@H]1C[C@H](CC(=O)N3CCCCC3)O[C@@H](CO)[C@H]1O2)C1CCC1	-	-	-	-	0
Cn1ccc2c(-c3ccc(C(=O)O)cc3)cc3c(c21)C1CCC3O1 (stereo unspecified)	-	0	-	+	0
Cc1ccccc1-c1nnc(NC(=O)c2ccc(N3C(=O)CCC3=O)cc2)s1	0	0	33	0	0
C[C@@H]1CN([C@@H](C)CO)C(=O)Cc2cc(NC(=O)Cc3cn(C)c4ccccc34)ccc2O[C@H]1CN(C)C(=O)Nc1ccc(F)cc1	-	-	-	-	0
CCCS(=O)(=O)NC(=O)C1(C)CCN(C(=O)c2ccco2)C1 (stereo unspecified)	0	0	0	0	11
CCN1[C@H](C(=O)NC2CCC2)[C@@H](CO)[C@@H]2Cn3c(ccc(-c4ccc(F)cc4)c3=O)[C@@H]21	-	-	-	-	0
CCCn1c(NC(=O)c2cccc(S(=O)(=O)N3CCCC3)c2)nc2ccccc21	0	0	35	0	-
CN(C)c1cccc(NC2=CC(=[N+]3CCOCC3)CC(C)(C)C2)c1	0	0	37	0	-
Cc1ccc(S(=O)(=O)N(C)C[C@H]2OCCCC[C@H](C)Oc3ccc(NC(=O)c4ccccc4)cc3C(=O)N([C@H](C)CO)C[C@@H]2C)cc1	-	-	-	-	0
CCCNC(=O)Nc1ccc2c(c1)C(=O)N(C)[C@@H]1CC[C@H](CC(=O)NCC3CCCCC3)O[C@H]1CO2	-	-	-	-	0
COc1ccc(-n2c(=O)/c(=C\c3cccs3)s/c2=C(/C#N)C(=O)NCCN2CCOCC2)cc1	0	0	34.1	0	-
CC(NC(=O)c1ccc(NS(C)(=O)=O)cc1)c1ccccc1 (stereo unspecified)	0	0	0	0	-
CO[C@H]1CN(C)C(=O)c2ccc(NS(=O)(=O)c3cn(C)cn3)cc2OC[C@H](C)N(Cc2cccc(F)c2)C[C@@H]1C	-	-	-	-	0
Cc1cc(O)c(C)c(O)c1/C=N/NC(=O)c1cccnc1	0	0	31	0	0
O=C(O)c1cc(-c2cccs2)nc2cc3c(cc12)OCCO3	0	0	0	+	0
COCC(=O)N(C)C[C@@H]1Oc2ncc(C#Cc3ccc(OC)cc3)cc2C(=O)N([C@@H](C)CO)C[C@@H]1C	-	-	-	-	0
SMILES	Yp Topo-I inh	PrPC surface inh	GDH-TPI counter	FBA Mtb inh	TcdB GH inh
C[C@@H]1CN([C@@H](C)CO)C(=O)Cc2cc(NC(=O)c3ccncc3)ccc2O[C@@H]1CN(C)S(=O)(=O)c1ccccc1	-	-	-	-	0
CC1(C)CC(=O)C=C(Nc2ccc(O)cc2)C1	0	0	0	0	25
O=C(CCN1CCCCC1)NCC[C@@H]1CC[C@H](NC(=O)c2ccc(F)cc2)[C@H](CO)O1	-	-	-	-	0
CC(C1CC2CCC1C2)n1c(COc2ccccc2F)nnc1SCC(N)=O (stereo unspecified)	0	0	0	+	-
O=C(COc1ccccc1)NCc1ccccc1	0	0	0	0	-
CC(C)C#Cc1ccc([C@H]2[C@H]3CN(C(=O)c4ccc5c(c4)OCO5)CC(=O)N3[C@H]2CO)cc1	-	-	-	-	0
CC(=O)NNC(=S)Nc1cc(S(=O)(=O)N(C)C)ccc1C	0	0	0	0	-
CC(C)n1c(=N)c(C(=O)NCCc2ccccc2)cc2c(=O)n3ccccc3nc21	0	0	0	+	-
COC(=O)c1ccc(C23CC4(C2)[C@H](CN(Cc2ccc(C(F)(F)F)cc2)[C@@H]4c2ccccc2)C3c2ccc(Cl)nc2)cc1 (stereo partly specified)	-	0	-	-	12.4
CCC(=O)N1CC2(C1)CN(C(=O)Nc1ccccc1F)[C@@H](CO)c1c2c2ccc(OC)cc2n1C	-	-	-	-	0
CNc1cncc(-c2ccc(C)cc2)n1	0	0	0	197	0
Cc1cc(=O)oc2cc(OCCCN3C(=O)c4ccccc4C3=O)ccc12	0	0	0	0	0
COc1ccc2nc(-c3ccccc3)cc(C(=O)N3CCC3)c2c1	0	0	0	149	0
CCOc1ccccc1Nc1ncnc2ccccc12	0	0	0	188.7	-
O=C(NCC(F)(F)F)[C@H]1[C@H](CO)[C@H]2Cn3c(cccc3=O)[C@@H]1N2C(=O)C1CCCC1	-	-	-	-	0
O=C(C[C@@H]1C[C@H]2c3cc(NC(=O)Nc4ccc(C(F)(F)F)cc4)ccc3O[C@H]2[C@@H](CO)O1)NCc1cc(F)ccc1F	-	-	-	-	0
CCN(CC)S(=O)(=O)c1ccc2c3c(cccc13)C(=O)N2	0	0	0	0	0
Cc1cccn2c(=O)c3cc(C(=O)NCc4ccco4)c(=N)n(C(C)C)c3nc12	0	0	0	+	-
CCOc1ccc(C(=O)Nc2nnc(SCC(=O)NCC3CCCO3)s2)cc1 (stereo unspecified)	0	0	38.1	0	0
COc1cc(/C=N/N2C(=O)CSC2=S)ccc1O	0	0	38.4	0	-
CC(C)NC(=O)Nc1cccc2c1O[C@H](CN(C)C(=O)NC1CCCCC1)[C@H](C)CN([C@@H](C)CO)C2=O	-	-	-	-	0
Nc1ccc2nc(-c3ccc(N)c(Cl)c3)[nH]c2c1	0	0	32	119	-
COc1ccc(-c2nn(CCC(=O)O)cc2CCC(=O)O)cc1	0	0	0	0	-
C=CCSc1nnc(-c2cc3c(s2)-c2ccccc2CC3)o1	0	0	0	+	-
Cc1c(/C=N/NC(=O)C(NC(=O)c2ccc3c(c2)OCO3)C(C)C)c2ccccc2n1C (stereo unspecified)	0	0	37.9	0	-
SMILES	Yp Topo-I inh	PrPC surface inh	GDH-TPI counter	FBA Mtb inh	TcdB GH inh
O=C(O)CCSc1nc2ccccc2c(=O)[nH]1	0	0	0	0	-
CSc1ccc(/C=N/NC(=O)c2ccc(O)cc2)cc1	0	0	55	0	0
COc1ccc(C(=O)N/N=C/c2ccc(SC)cc2)cc1	0	0	46	0	0
O=C1CC(c2ccccc2)CC2=C1C(c1ccccn1)Nc1ccccc1N2 (stereo unspecified)	0	0	0	0	0
CCCCNc1c(-c2ccc(OC)c(Sc3ccc(OC)cc3)c2)nc2ccccn12	0	-	0	28	0
N=c1c(C(=O)NCc2ccc3c(c2)OCO3)cc2c(=O)n3ccccc3nc2n1Cc1cccnc1	0	0	0	0	-
